Common to all, as to test: DAPPL (digital affinity profiling via proximity ligation, sequencing); 10 mM Tris-HCl pH 7.5, 50 mM NaCl, 1 mM DTT, 4% glycerol, room temperature, 30 min; GST-TFs on glutathione beads, 16-mer random dsDNA library, 0.1% formaldehyde crosslink after washing; high values mean tight binding
Experiment [1] addresses T1, FEV (Homo sapiens, UniProt Q99581 1-238).
T1 sequence: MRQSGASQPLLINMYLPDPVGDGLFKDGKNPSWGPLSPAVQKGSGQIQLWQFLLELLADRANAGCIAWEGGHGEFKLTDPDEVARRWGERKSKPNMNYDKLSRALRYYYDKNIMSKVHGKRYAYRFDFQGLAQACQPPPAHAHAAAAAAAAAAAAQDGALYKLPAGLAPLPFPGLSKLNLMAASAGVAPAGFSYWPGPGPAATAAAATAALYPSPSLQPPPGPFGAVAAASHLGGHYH
The settings on record: protein: recombinant; tags: N-terminal GST; dsDNA, one strand shown. The method, boiled down: (§1)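 Binding signal is each hexamer's read frequency for a factor divided by its frequency in the tag-only sample. The factors were GST-fused human transcription factors from yeast, captured on glutathione beads, DNA-barcoded and pooled with that sample. Pools were incubated with 200 nmole of a random double-stranded 16-mer DNA library in Tris/NaCl/DTT/glycerol buffer at room temperature for 30 min, then washed, crosslinked with 0.1% formaldehyde, proximity-ligated with BsaI/T4 ligase (1 h, 37 °C), PCR-amplified and sequenced on an Illumina NextSeq500.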

Experiment [2] has as its target ETV5 (Homo sapiens, UniProt P41161 1-510). The settings on record: protein: recombinant; tags: N-terminal GST; dsDNA, one strand shown. A digest of the protocol:
as §1

The target of experiment [3] is HSF1 (Homo sapiens, UniProt Q00613 1-529). As to conditions: protein: recombinant; tags: N-terminal GST; chain copies: 3; dsDNA, one strand shown. A digest of the protocol: as §1
Experiment [4] concerns the target T2, SPIC (Homo sapiens, UniProt Q8N5J4 1-248).
T2 sequence: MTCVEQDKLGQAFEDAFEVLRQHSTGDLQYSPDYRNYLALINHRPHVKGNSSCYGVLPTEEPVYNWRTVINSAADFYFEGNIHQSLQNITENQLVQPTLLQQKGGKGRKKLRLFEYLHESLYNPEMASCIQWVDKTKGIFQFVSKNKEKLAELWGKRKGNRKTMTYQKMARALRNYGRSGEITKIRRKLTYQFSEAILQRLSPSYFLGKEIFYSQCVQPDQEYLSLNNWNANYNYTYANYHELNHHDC
The settings on record: protein: recombinant; tags: N-terminal GST; dsDNA, one strand shown. A digest of the protocol:
as §1

For experiment [5], the target named is ELF4 (Homo sapiens, UniProt Q99607 1-663). The settings on record: protein: recombinant; tags: N-terminal GST; dsDNA, one strand shown. A digest of the protocol: as §1
Experiment [6] deals with T3, ELK4 (Homo sapiens, UniProt P28324-2 1-405).
T3 sequence: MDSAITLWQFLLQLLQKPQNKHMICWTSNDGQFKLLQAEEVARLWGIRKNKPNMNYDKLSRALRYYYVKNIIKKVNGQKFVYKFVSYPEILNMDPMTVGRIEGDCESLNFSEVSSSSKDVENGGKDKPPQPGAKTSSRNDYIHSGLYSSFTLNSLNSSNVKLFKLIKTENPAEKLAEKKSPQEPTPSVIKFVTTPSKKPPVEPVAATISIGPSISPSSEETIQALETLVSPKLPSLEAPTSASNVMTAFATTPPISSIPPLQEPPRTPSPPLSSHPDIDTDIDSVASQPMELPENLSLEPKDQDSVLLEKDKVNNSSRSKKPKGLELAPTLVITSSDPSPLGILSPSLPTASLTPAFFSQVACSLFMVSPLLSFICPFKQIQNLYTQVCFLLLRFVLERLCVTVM
The settings on record: protein: recombinant; tags: N-terminal GST; dsDNA, one strand shown. The method, boiled down: as §1

Experiment [7] has as its target T4, ETV2 (Homo sapiens, UniProt O00321 1-342).
T4 sequence: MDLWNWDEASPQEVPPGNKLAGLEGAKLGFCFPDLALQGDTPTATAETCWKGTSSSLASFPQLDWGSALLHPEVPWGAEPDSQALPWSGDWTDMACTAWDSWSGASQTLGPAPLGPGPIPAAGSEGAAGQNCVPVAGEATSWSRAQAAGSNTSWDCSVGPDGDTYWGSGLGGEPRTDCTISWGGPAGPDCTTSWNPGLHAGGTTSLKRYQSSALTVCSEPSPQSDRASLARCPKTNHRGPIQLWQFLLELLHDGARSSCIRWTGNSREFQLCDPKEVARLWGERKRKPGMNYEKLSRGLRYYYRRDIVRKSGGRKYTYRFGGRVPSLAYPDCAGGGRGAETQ
As to conditions: protein: recombinant; tags: N-terminal GST; dsDNA, one strand shown. The method, boiled down:
as §1

For experiment [8], the target named is T5, ELF3 (Homo sapiens, UniProt P78545 1-371).
T5 sequence: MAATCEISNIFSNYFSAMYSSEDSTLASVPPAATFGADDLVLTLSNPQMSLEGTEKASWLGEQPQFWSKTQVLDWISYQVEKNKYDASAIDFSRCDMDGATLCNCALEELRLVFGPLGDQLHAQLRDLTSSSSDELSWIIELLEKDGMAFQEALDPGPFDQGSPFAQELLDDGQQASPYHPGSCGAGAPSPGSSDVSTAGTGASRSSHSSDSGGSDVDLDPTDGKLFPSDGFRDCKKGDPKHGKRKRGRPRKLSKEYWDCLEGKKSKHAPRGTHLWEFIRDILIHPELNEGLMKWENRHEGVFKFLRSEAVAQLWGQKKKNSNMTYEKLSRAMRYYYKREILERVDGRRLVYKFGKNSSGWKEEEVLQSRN
As to conditions: protein: recombinant; tags: N-terminal GST; dsDNA, one strand shown. A digest of the protocol:
as §1

Experiment [9] addresses CRX (Homo sapiens, UniProt O43186 1-299). The settings on record: protein: recombinant; tags: N-terminal GST; dsDNA, one strand shown. A digest of the protocol:
as §1

Experiment [10] has as its target ETV1 (Homo sapiens, UniProt P50549 1-477). As to conditions: protein: recombinant; tags: N-terminal GST; dsDNA, one strand shown. A digest of the protocol:
as §1

In experiment [11] the target is T6, ERF (Homo sapiens, UniProt P50548 1-548).
T6 sequence: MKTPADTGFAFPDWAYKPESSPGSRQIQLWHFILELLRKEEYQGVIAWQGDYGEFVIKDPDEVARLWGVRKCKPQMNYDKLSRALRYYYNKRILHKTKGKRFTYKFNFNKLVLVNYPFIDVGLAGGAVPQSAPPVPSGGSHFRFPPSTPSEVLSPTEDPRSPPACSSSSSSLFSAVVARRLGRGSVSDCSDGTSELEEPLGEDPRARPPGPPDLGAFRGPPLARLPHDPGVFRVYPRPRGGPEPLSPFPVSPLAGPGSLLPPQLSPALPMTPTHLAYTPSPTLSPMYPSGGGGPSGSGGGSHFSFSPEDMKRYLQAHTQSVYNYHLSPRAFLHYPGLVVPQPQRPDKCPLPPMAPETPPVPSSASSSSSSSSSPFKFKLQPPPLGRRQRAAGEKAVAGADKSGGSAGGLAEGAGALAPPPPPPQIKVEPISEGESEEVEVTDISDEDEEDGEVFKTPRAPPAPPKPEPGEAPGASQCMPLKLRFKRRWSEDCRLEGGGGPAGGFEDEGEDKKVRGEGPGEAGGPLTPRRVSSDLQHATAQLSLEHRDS
As to conditions: protein: recombinant; tags: N-terminal GST; dsDNA, one strand shown. The method, boiled down:
as §1

Experiment [12] concerns the target T7, ETV3L (Homo sapiens, UniProt Q6ZN32 1-361).
T7 sequence: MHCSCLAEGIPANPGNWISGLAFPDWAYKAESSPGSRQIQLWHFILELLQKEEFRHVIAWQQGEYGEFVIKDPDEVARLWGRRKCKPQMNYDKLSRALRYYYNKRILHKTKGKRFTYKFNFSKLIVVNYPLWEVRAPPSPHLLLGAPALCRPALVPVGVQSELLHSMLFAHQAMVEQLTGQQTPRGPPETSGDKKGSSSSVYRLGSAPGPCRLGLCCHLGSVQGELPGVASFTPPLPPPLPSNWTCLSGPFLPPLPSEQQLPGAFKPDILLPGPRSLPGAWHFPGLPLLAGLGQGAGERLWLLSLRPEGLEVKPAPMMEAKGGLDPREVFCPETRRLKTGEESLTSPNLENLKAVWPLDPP
As to conditions: protein: recombinant; tags: N-terminal GST; dsDNA, one strand shown. The method, boiled down:
as §1

For experiment [13], the target named is T8, ETS2 (Homo sapiens, UniProt P15036 1-469).
T8 sequence: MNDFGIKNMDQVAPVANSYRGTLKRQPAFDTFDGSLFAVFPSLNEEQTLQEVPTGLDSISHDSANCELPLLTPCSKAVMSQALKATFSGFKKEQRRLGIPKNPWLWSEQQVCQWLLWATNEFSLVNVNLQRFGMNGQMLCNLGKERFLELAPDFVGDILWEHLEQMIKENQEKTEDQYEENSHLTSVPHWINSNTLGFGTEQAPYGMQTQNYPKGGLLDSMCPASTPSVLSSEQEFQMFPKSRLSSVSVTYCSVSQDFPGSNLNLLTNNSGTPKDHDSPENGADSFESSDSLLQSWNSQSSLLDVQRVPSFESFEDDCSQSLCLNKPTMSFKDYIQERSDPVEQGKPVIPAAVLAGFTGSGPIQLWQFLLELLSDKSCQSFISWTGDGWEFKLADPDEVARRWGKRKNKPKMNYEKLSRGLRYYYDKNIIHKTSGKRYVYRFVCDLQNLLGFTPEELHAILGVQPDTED
As to conditions: protein: recombinant; tags: N-terminal GST; dsDNA, one strand shown. A digest of the protocol:
as §1

Experiment [14] has as its target T9, SPDEF (Homo sapiens, UniProt O95238 1-335).
T9 sequence: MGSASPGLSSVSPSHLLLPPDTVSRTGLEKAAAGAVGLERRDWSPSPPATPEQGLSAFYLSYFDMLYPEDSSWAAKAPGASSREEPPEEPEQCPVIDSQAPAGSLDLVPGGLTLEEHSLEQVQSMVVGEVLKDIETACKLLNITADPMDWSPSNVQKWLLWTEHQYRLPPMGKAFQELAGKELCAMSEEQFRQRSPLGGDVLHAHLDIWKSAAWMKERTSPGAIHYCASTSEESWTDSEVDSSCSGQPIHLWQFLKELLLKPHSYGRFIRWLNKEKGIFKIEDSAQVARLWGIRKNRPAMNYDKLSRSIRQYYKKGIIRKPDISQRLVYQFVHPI
The settings on record: protein: recombinant; tags: N-terminal GST; dsDNA, one strand shown. A digest of the protocol: as §1

Experiment [15] addresses T10, ETV7 (Homo sapiens, UniProt Q9Y603 1-341).
T10 sequence: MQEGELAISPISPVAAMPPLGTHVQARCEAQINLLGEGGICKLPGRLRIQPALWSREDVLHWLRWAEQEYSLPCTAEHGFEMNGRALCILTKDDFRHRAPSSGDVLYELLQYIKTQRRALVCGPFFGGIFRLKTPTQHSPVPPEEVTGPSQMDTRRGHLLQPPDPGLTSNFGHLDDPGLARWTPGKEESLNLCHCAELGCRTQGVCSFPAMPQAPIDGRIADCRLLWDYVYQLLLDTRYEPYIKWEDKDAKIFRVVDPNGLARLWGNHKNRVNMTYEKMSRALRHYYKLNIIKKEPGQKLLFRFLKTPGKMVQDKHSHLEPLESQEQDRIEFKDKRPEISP
The settings on record: protein: recombinant; tags: N-terminal GST; dsDNA, one strand shown. A digest of the protocol: as §1

In experiment [16] the target is T11, ELF5 (Homo sapiens, UniProt Q9UKW6-2 1-255).
T11 sequence: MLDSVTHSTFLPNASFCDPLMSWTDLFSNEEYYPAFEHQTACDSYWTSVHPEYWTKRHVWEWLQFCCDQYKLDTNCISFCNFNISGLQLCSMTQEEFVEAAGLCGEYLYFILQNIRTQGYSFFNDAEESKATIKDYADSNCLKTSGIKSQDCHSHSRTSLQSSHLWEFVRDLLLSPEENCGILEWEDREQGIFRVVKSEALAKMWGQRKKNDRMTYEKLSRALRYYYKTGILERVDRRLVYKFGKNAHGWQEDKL
The settings on record: protein: recombinant; tags: N-terminal GST; dsDNA, one strand shown. The method, boiled down:
as §1

Experiment [17] addresses T12, ETV3 (Homo sapiens, UniProt P41162-2 1-143).
T12 sequence: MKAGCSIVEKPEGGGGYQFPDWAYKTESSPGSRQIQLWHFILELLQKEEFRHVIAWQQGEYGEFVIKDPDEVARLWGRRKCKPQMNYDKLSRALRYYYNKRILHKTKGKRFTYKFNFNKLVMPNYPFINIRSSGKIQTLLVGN
The settings on record: protein: recombinant; tags: N-terminal GST; dsDNA, one strand shown. A digest of the protocol: as §1

Experiment [18] addresses ETV6 (Homo sapiens, UniProt P41212 1-452). As to conditions: protein: recombinant; tags: N-terminal GST; dsDNA, one strand shown. A digest of the protocol: as §1

Sequence of ETV1 (P50549 whole entry): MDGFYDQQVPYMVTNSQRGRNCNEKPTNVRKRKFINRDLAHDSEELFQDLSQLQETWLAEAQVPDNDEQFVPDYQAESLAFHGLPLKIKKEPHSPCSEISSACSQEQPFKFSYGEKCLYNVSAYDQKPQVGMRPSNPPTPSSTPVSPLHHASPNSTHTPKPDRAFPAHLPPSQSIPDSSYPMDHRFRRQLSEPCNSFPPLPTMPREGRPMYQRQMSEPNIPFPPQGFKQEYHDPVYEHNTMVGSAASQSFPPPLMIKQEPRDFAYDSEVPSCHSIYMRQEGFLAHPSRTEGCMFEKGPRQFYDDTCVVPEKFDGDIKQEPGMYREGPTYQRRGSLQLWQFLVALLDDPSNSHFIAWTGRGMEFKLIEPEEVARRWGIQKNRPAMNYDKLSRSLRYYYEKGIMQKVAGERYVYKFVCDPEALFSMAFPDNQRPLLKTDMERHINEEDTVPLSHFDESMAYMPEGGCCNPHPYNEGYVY
Sequence of ETV5 (P41161 whole entry): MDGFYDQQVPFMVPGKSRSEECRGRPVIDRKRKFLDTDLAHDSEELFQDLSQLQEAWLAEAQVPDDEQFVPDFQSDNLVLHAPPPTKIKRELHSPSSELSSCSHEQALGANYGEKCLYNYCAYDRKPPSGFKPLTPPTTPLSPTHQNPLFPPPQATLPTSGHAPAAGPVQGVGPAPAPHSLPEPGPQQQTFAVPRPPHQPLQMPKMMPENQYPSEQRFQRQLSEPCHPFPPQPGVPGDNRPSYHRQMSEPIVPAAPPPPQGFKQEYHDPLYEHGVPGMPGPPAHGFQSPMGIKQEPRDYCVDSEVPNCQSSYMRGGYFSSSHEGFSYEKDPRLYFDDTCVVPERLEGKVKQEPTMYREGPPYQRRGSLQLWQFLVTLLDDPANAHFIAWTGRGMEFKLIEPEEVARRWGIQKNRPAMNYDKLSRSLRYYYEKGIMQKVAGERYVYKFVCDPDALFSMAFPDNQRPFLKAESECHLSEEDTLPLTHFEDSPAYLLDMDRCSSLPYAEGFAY
Sequence of ETV6 (P41212 whole entry): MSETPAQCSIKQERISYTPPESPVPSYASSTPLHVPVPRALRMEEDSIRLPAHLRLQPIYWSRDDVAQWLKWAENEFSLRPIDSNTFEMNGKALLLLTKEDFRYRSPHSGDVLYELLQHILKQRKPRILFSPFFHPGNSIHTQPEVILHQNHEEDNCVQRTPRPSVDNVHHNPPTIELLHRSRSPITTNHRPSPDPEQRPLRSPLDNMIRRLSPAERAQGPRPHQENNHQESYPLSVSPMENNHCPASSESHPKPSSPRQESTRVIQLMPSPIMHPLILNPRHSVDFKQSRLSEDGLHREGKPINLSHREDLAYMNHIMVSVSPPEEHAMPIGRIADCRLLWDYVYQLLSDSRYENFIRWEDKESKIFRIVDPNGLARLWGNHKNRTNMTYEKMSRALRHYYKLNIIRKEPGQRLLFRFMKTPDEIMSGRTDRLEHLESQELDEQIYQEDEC
Sequence of HSF1 (Q00613 whole entry): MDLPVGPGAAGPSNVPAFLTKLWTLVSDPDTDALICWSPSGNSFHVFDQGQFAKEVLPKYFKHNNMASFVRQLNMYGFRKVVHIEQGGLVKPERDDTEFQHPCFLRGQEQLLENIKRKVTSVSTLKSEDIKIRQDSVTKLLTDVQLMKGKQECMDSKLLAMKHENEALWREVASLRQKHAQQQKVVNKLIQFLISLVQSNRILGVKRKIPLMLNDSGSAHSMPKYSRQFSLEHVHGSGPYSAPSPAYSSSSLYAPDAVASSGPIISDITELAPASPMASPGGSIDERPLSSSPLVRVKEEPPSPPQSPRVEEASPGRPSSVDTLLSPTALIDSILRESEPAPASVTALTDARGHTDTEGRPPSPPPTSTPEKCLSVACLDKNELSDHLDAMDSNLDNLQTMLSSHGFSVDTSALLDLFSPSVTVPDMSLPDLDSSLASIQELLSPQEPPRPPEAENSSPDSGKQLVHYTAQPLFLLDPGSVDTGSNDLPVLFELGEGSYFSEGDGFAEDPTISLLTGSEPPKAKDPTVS
Sequence of ELF4 (Q99607 whole entry): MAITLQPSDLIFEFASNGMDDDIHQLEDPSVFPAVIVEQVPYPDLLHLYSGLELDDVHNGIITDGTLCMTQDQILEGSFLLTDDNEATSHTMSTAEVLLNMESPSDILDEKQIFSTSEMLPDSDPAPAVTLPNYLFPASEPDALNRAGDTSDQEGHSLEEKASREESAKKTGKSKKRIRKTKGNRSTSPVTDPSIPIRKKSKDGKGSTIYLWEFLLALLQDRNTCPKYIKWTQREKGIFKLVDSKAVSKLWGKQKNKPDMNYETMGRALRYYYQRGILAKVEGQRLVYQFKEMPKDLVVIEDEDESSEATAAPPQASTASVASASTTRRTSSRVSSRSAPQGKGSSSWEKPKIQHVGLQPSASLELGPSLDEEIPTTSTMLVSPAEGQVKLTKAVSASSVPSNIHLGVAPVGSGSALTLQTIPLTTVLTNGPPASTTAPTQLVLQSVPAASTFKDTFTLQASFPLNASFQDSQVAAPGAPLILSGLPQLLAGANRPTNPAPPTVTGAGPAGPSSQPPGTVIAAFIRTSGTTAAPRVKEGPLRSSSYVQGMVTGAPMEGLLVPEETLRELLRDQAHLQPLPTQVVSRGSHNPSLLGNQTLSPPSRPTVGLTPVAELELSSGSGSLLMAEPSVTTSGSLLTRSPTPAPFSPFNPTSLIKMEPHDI
Sequence of CRX (O43186 whole entry): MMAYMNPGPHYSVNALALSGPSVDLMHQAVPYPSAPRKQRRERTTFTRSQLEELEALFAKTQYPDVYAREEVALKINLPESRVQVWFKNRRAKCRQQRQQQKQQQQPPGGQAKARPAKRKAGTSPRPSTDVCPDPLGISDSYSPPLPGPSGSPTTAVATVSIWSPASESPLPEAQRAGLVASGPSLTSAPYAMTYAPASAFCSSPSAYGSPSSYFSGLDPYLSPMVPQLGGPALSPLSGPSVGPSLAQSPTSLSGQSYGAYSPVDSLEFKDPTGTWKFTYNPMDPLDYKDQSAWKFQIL

As for CCGAAT, the binding signal in [1] was 1.16 fold enrichment (6-mer frequency, TF over GST control); in experiment [2] it was 1.14 fold enrichment (6-mer frequency, TF over GST control); in [3], 1.64 fold enrichment (6-mer frequency, TF over GST control); in experiment [4], 1.29 fold enrichment (6-mer frequency, TF over GST control); in experiment [5] it was 1.16 fold enrichment (6-mer frequency, TF over GST control); in [6], 1.06 fold enrichment (6-mer frequency, TF over GST control). Also, the binding signal was 1.12 fold enrichment (6-mer frequency, TF over GST control) in experiment [7]; 1.16 fold enrichment (6-mer frequency, TF over GST control) in experiment [8]; 1.33 fold enrichment (6-mer frequency, TF over GST control) in [9]; 1.19 fold enrichment (6-mer frequency, TF over GST control) in experiment [10]; 1.35 fold enrichment (6-mer frequency, TF over GST control) in experiment [11]; 1.24 fold enrichment (6-mer frequency, TF over GST control) in experiment [12]. Also, the binding signal was 1.22 fold enrichment (6-mer frequency, TF over GST control) in [13]; 1.17 fold enrichment (6-mer frequency, TF over GST control) in [14]; 1.12 fold enrichment (6-mer frequency, TF over GST control) in experiment [15]; 1.1 fold enrichment (6-mer frequency, TF over GST control) in experiment [16]; 1.12 fold enrichment (6-mer frequency, TF over GST control) in experiment [17]; 1.22 fold enrichment (6-mer frequency, TF over GST control) in [18].
